# According to the supplement of paper PMC10646978:
# ± gives the standard deviation.
# System: RAW-Dual (murine macrophage reporter line)
# Assay: IRF reporter (Lucia luciferase) activity fold change vs agonist alone; higher = enhanced IRF activity
# Conditions: modulator concentration 10 µM; agonist: LPS 0.1 ug/mL
# In short: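 Compound reached 10 μM final in each well by pin transfer, onto RAW-Dual murine macrophage reporter cells seeded at 50 000 per well in 384-well plates. After 1 hour at 37 °C, the cells were stimulated overnight with a PRR agonist. SEAP in the supernatant was read with QUANTI-Blue at 620 nm absorbance for NF-κB, and Lucia luciferase was read with QUANTI-Luc luminescence for IRF. Each signal was turned into fold change against the mean agonist-only control on the same plate, and two replicate plates were averaged with propagated errors.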
row,SMILES,IRF reporter
1,Cc1ccc(S(=O)(=O)N2CCN(C(C)C)CC2)cc1,0.898 ± 0.037
2,CCN1C(=O)C(=Cc2nc3ccccc3c(=O)n2-c2ccc(C)cc2)c2ccccc21,1.55 ± 0.28
3,O=S(=O)(Nc1nc2ccccc2nc1Nc1ccc2c(c1)OCCO2)c1cccs1,1.29 ± 0.2
4,O=C1CC(c2ccc(O)cc2)Oc2cc(O)cc(O)c21 (centres undefined),1.09 ± 0.14
5,C=CCc1ccc(OCCCOc2ccccc2C(C)=O)c(OC)c1,0.863 ± 0.052
6,CCNc1nc(S)nc(NC(C)C)n1,0.98 ± 0.13
7,Cl.O[C@@H](CNC[C@H](O)[C@H]1CCc2cc(F)ccc2O1)[C@@H]1CCc2cc(F)ccc2O1,0.642 ± 0.021
8,CNc1nc(Nc2ccc(C)c(C)c2)c2nccnc2n1,1.01 ± 0.19
9,O=C(NCCOc1cccc2cccnc12)c1c(F)cccc1F,1.01 ± 0.1
10,CCNC(=O)c1ccc(CN2CCc3ccccc3C2)cc1,1.37 ± 0.29
11,Cc1ccc(N2CC(C(=O)NCC3CCCO3)CC2=O)cc1 (centres undefined),1.05 ± 0.051
12,Cc1cc(Cl)ccc1OCCCC(=O)NO,0.449 ± 0.084
13,Cc1ccc(/C(=C\CN2CCCC2)c2ccccn2)cc1.Cl.O,1.09 ± 0.13
14,Cc1cc(C)c(NC(=O)c2ccc(Oc3nccs3)cc2)c(C)c1,0.939 ± 0.21
15,O=C1OC(CNS(=O)(=O)c2ccccc2Cl)CN1c1ccc(Cl)c(Cl)c1 (centres undefined),1.11 ± 0.068
16,Cc1nc2ccc(CN(C)c3ccc(C(=O)N[C@@H](CCC(=O)O)C(=O)O)s3)cc2c(=O)[nH]1,1.09 ± 0.063
17,CN(C)CCCN1c2ccccc2Sc2ccc(Cl)cc21 [Prestw-64],2.26 ± 0.33
18,CS(=O)(=O)N(CC(=O)Nc1ccccc1Br)c1ccc(Cl)c(C(F)(F)F)c1,1.13 ± 0.23
19,O=C(OCCO)c1cc(Cl)c(C(=O)OCCO)cc1Cl,1.49 ± 0.1
